VACV mCherry inh: qHTS for Stage-Specific Inhibitors of Vaccinia Orthopoxvirus: mCherry Reporter Primary qHTS; Vaccinia virus mCherry reporter infection, fluorescence; Potency, µM (highest dose often 36.5 µM), without a hit: top-dose activity change, negative = inhibition, most hits filed as inhibitors; 310,000 compounds, 0.63% hits; AID 720579, 2013; calls by dose curve; tested in A549 cells; further: potency means the concentration at half of the fitted maximal effect; nearly all actives have a fitted effect of over 35% in size
HCMV antiviral: qHTS Assay for inhibitors of the human cytomegalovirus (HCMV); HFF cells, HCMV-luciferase reporter, 72 h; hits give low values; activity change, negative = inhibition, % at 57.5 µM; 410,000 compounds, 4.5% hits; AID 1259415, 2018; in the data active means activity change below about -60%; inconclusive means no clear call, values can overlap the other calls; inactive means above about -39%
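After 16 h attachment at 37C, HFF cells received test compound and HCMV-luciferase (1 PFU/cell); reporter luminescence read 72 h later, data normalized against buffer-only and known inhibitor Salinomycin.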
LASV entry inh: qHTS for Inhibitors of binding or entry into cells for Lassa Virus; Lassa virus pseudotype entry inhibition, cell reporter; Potency, µM (top dose mostly 37.9 µM), for inactives: top-dose activity change, negative = inhibition, hits mostly inhibitors; 300,000 compounds, 1.2% hits; calls by dose curve; tested in HEK293 cells; further: potency means the concentration at half of the fitted maximal effect; nearly all actives have a fitted effect of over 50% in size
Marburg entry inh: qHTS for inhibitors of binding or entry into cells for Marburg Virus. Marburg virus pseudotyped entry inhibition, cell reporter. Potency, µM (top dose mostly 37.8 µM), inactives show at the highest dose activity change, negative = inhibition, usual class: inhibitors. 300,000 compounds, 1.8% hits; calls by dose curve; tested in HEK293 cells; further: potency means the concentration at half of the fitted maximal effect
Vaccinia Venus: qHTS for Stage-Specific Inhibitors of Vaccinia Orthopoxvirus: Venus Reporter Primary qHTS; Vaccinia virus Venus reporter expression, fluorescence; Potency, µM (highest dose often 36.5 µM), without a hit: top-dose activity change, negative = inhibition, usual class: inhibitors; 330,000 compounds, 0.46% hits; AID 720580, 2013; calls by dose curve; tested in A549 cells; further: potency means the concentration at half of the fitted maximal effect; nearly all actives have a fitted effect of over 30% in size
FMDV antiviral: High Throughput Screening for Foot and Mouth Disease Virus Antivirals; FMDV antiviral cell-based qHTS; Potency, µM (highest dose often 57.9 µM), inactives show top-dose activity change, negative = inhibition, usual class: inhibitors; 410,000 compounds, 1.2% hits; calls by dose curve; tested in HEK293T cells; further: read-out not given here; potency means the concentration at half of the fitted maximal effect; nearly all actives have a fitted effect of over 45% in size
The depositor's hits bear a star; i = inactive; ? = inconclusive; · = no result shown; + = active, no number; ! = a repeat was not active; [ ] = dose if it differs, or a comment. Only some compounds are listed: those with a hit (about 6.5% of all), similar ones and a draw of the others. On the % scale 0 is the no-effect control and ±100 the full control effect.

SMILES	VACV mCherry inh	HCMV antiviral	LASV entry inh	Marburg entry inh	Vaccinia Venus	FMDV antiviral
CCc1ccc2nc(N3CCC(C(=O)NCCC(C)C)CC3)sc2c1	-20%	82	?	?	-26%	27%
CCCCCCn1c(-c2cccs2)n[nH]c1=S	i	-80*	-5%[46.1 µM]	-26%[46.1 µM]	-13%	22%
CC(C)c1ccc(NC(=O)N[C@H]2CC[C@@]34CCCN3C(=O)CCC[C@H]4C2Cc2ccccc2)cc1 (stereo partly drawn)	·	9	·	·	·	·
CC(=O)c1ccc(OCc2cc(C(=O)N3CCN(C4CCCC4)C(=O)C3)no2)cc1	-5%	59	3.2µM*	3%	-20%	32%
COc1cccc(NC(=O)Nc2ccc3c(c2)nc(C)n3C)c1	-15%	45	?	?	-25%	-40%
CCCCNC(=O)C1(C)CCC(=O)N1CCOC (stereo not drawn)	10%	2	·	·	-8%	-1%
COc1cc(/C=C/C(=O)OCC(=O)N2CC3(C)CC2CC(C)(C)C3)ccc1O (stereo not drawn)	i	-73*	?	-37%	-23%	?
ON=C1c2ccccc2-c2ccccc21	·	43	·	·	·	11%
Cc1ccccc1NC(=S)N(Cc1ccccn1)Cc1ccccc1Cl	-14%	?	?	?	-7%	28%
CC/C(=N/Nc1cccc(C)c1)c1cnnc(SC)n1	?	-68*	-8%	?	-29%	?
COc1ccc(N2C3=C(CC4=C2CC(C)(C)CC4=O)C(=O)CC(C)(C)C3)cc1	?	-99*	-31%	?	-26%	·
CC1(Cc2ccc(OC(F)(F)F)cc2)C(=O)Nc2ccc(S(=O)(=O)NC3CCCCC3)cc21 (stereo not drawn)	?	-99*	·	·	?	-1%
COc1ccc([C@@H]2NC3=C(CCC3)[C@@]3(C#N)C(OC)(OC)N=C(N)[C@]23C#N)cc1	·	·	·	-6%	·	·
COC1=C(Br)C(=O)c2nc(C)ccc2C1=O	-6%	12	·	·	-24%	40µM*
CC(Sc1nc(NCc2ccccc2)nc(N(C)C)n1)C(=O)Nc1ccccc1 (stereo not drawn)	·	-105*	?	-29%	·	0%
CCOC(=O)C[n+]1cccc(Br)c1	-1%	·	·	·	-7%	·
COc1ccc(C(=O)c2c3ccccc3[n+]([O-])n2CCCN)cc1	-12%	-96*!	·	·	-6%	-3%
CCOC(=O)Cn1c(S(=O)(=O)Cc2ccccc2Cl)nc(-c2ccccc2)c1-c1ccccc1	·	-32	12µM*	5.2µM*	·	1%
O=C(Nc1ccccc1)Nc1ccc(Br)cc1F	i	-16	?	-9%	-2%	48%
O=C(NCCc1ccncc1)[C@@H]1[C@@H](CO)[C@@H]2Cn3c(cccc3=O)[C@H]1N2Cc1ccccc1F	·	24	·	·	·	·
COC(=O)C1=C(C(=O)OC)[C@@H]2N(C)c3ccccc3[C@@]23C[C@@H](C(=O)OC)N(C(=O)NC(C)(C)C)C3=N1	·	·	?	14%[14.2 µM]	·	·
O=C(c1cccs1)N1CCC(c2nc3c(nnn3Cc3cccc(Cl)c3)c(=O)[nH]2)CC1	-6%	13	?	2%[46.1 µM]	-2%	-27%
OC1C2COC(O2)[C@H](O)C1O (stereo partly drawn)	-13%	·	·	·	10%	-5%
Cc1cnc(SCc2ccccn2)nc1C1CCCN(C(=O)c2ccc3[nH]c(C)c(C)c3c2)C1 (stereo not drawn)	?	·	·	·	-28%	-16%
CCCN1C2CCCC1CC(NC(=O)c1ccccc1OC)C2 (stereo not drawn)	i	66	-7%[46.1 µM]	?	-21%	-8%
SMILES	VACV mCherry inh	HCMV antiviral	LASV entry inh	Marburg entry inh	Vaccinia Venus	FMDV antiviral
Cc1cccc(-n2nnnc2SCC(=O)Nc2ccc(N3CCN(C)CC3)cc2)c1	·	-66*	·	·	·	26%
C[n+]1c(-c2ccccc2)cc2c(=Cc3ccccc3)c3ccccc3n21	i	-99*	7.9µM*	?	152%	3.5µM*
CC[C@@H]1CCCCN1c1nc(-c2ccncc2)nc2ccccc12	·	·	·	9.2µM*	·	·
Nc1cc(Nc2ccccc2)ccn1	?	-25	0%	-26%[46.1 µM]	-14%	-17%
COc1ccc(N=Nc2cc(C)c(O)c(CN3CCCCC3)c2)cc1	?	-16	5%	-26%[46.1 µM]	-7%[7.34 µM]	23%
CCOC(=O)c1cccn1C1C(=O)N(Cc2ccc(C(F)(F)F)cc2)c2ccc(F)cc21 (stereo not drawn)	·	0	·	·	·	·
COc1ccc(N2CCN(CCCNC(=O)CCC(=O)N3CCOc4ccc(Cl)cc43)CC2)cc1	?	-20	-24%[46.1 µM]	?	-17%	-26%
CCCc1cc(N2CCN(c3cc(Cl)ccc3C)CC2)n2cnnc2n1	-15%	-17	7%[46.1 µM]	29%[46.1 µM]	-15%	?
COc1ccc(-c2nsc3c(N4CCCCC4C)ncnc23)cc1 (stereo not drawn)	i	-97*	·	·	-6%	0.032µM*
COCc1cc(=O)[nH]c(Nc2nc(C)c3ccccc3n2)n1	·	-102*	6%	3%	·	21%
Cc1ccc(Nc2ncnc3c2cnn3C)cc1	-10%	9	·	·	-16%	36%
COc1ccc(C(=O)C(C)[n+]2ccc(C)c3ccccc32)cc1[N+](=O)[O-] (stereo not drawn)	·	-86*	·	·	·	-20%
CC1(C)C(=O)C=CC(=O)C(C)(C)C(=O)C=CC(=O)C(C)(C)C2=CC=C(O2)C(C)(C)C(=O)C=CC1=O	-10%	-22	-19%	?	-2%	7.9µM*
CC1CCN(CCCCOc2ccc(Cl)cc2)CC1	0%	·	6%[46.1 µM]	7.9µM*	-22%	-9%
CCC1C(=O)NCCN1Cc1ccc2c(c1)CN(Cc1ccc(F)c(OC)c1)CCO2 (stereo not drawn)	-8%	·	·	·	5%	-17%
O=S(=O)(c1cc(F)ccc1F)N1CCN(c2ncnc3ccccc23)CC1	·	?	·	·	·	10µM*
COc1ccc(/C(O)=C2\C(=O)C(=O)N(c3cc(C)on3)[C@H]2c2ccccc2OC)cc1C	·	·	·	-3%	·	·
COc1ccc(-c2cc(C(C)=O)c(C)n2CCC(=O)Nc2ccc(C)c(Cl)c2)cc1	-12%	+	-27%[46.1 µM]	·	-12%	-20%
O=C(CSc1nc(-c2cccs2)cc(C(F)(F)F)n1)NCc1ccco1	-24%	-75*	-21%	-3%	-19%	·
COCCNC(=O)C1(C)CCCN(CC(=O)c2ccc(OC)cc2)C1 (stereo not drawn)	-4%	8	·	·	-3%	-4%
